# Compound activity: PubChem, National Center for Advancing Translational Sciences (NCATS)
# Shown are actives, neighbours in structure and some others; about 2.7% of the full set was active somewhere.
# A549 tox: kills or reduces viability of A549 cells in Nrf2 counter-screen; A549 ARE-Fluc cells, CellTiter-Fluor viability, 18-24 h; Potency, µM (highest dose often 46 µM), inactives show top-dose activity change, negative = cytotoxicity, actives largely listed as inhibitors; 390,000 tested, 0.16% active; AID 504648; further: potency means the concentration at half of the fitted maximal effect; on the % scale 0 is the no-effect control and ±100 the full control effect
#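 A549 ARE_Fluc cells in 5% FBS OPTI-MEM were exposed to compounds in concentration-response for 18-24 h at 37 deg C. Viability was read by CellTiter-Fluor fluorescence (Ex 405/Em 525) after 30 min, before the luciferase read.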
# IDH1 R132H inh: blocks human mutant IDH1 R132H enzyme | O75874 | IDH1-R132H enzyme, NADPH consumption, diaphorase/resazurin fluorescence | Potency, µM (top dose mostly 76.6 µM), for inactives: at the highest dose activity change, negative = inhibition, usual class: inhibitors | 390,000 tested, 0.093% active; further: potency means the concentration at half of the fitted maximal effect; on the % scale 0 is the no-effect control and ±100 the full control effect; nearly all actives have a fitted effect of over 65% in size
# Target sequence (O75874 whole entry R132H, stated change not applied): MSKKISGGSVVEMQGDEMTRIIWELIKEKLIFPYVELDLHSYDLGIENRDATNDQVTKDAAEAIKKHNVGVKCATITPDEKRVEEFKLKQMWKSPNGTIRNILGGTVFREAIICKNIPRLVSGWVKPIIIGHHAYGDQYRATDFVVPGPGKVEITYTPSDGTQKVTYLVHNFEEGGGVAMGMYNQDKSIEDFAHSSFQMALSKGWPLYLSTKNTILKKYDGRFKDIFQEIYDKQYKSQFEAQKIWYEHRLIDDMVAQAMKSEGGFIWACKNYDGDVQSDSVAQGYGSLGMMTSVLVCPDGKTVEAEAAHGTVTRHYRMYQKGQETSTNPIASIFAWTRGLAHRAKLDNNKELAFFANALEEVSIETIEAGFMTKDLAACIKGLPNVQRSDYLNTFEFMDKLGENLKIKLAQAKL
#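 IDH1-R132H (0.5 ug/mL) preincubated 30 min with compound, then NADPH (0.016 mM) and alpha-KG (2 mM) added; 80 min at RT, pH 7.5. Remaining NADPH coupled via diaphorase/resazurin to fluorescence (540/590 nm); concentration-response curves normalized to no-enzyme control.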
# Nrf2 ARE act: Nrf2 pathway activation; AREc32 ARE-luciferase reporter (MCF7-derived line), luminescence, 24 h; Potency, µM (top dose mostly 46.1 µM), for the others: top-dose activation, actives largely listed as activators; 410,000 tested, 0.31% active; further: potency means the concentration at half of the fitted maximal effect; % of control where 0% means no effect; nearly all actives have a fitted effect of over 65% in size
#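 AREc32_Fluc, 1000 cells/well, OPTI-MEM + 5% FBS, o/n 37 deg C 5% CO2; 23 nL cpd by pin tool, 24 hr; Steady-Glo 30 min RT, luminescence.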
# LDHA inh: blocks human lactate dehydrogenase A; activity change, % (values are at about 110 or 230 µM); purified LDHA, NADH/diaphorase-resazurin fluorescence; hits give low values; 480,000 tested, 0.15% active; in the data active means activity change below about -30%; inconclusive means mostly about -25% to -30%;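 further: plate controls were DMSO wells for no effect and wells without enzyme for full effect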
#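 Remaining NADH was detected by diaphorase (0.133 mg/mL) converting 37 µM resazurin to fluorescent resorufin, read at 0 and 20 minutes. The preceding 5-minute room-temperature reaction used 2 nM LDHA, 0.2 mM sodium pyruvate and 0.06 mM NADH at pH 7.4.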
# 12-LOX inh: inhibitors of human 12S-lipoxygenase ALOX12; Potency, µM (titrated, usually from 108 µM), for inactives: at the highest dose activity change, negative = inhibition, actives largely listed as inhibitors; P18054; 580,000 tested, 1.1% active; purified 12hLO, xylenol orange hydroperoxide absorbance; AID 1671190; further: potency means the concentration at half of the fitted maximal effect; on the % scale 0 is the no-effect control and ±100 the full control effect
#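 Purified human 12hLO at 150 nM in 25 mM Hepes, 0.01% Triton X-100, pH 7.0, preincubated 15 min at room temperature with compound. Reaction started with 40 uM arachidonic acid, 30 min at room temperature. Hydroperoxide measured by Fe-xylenol orange, 573/405 nm absorbance ratio.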
# Nrf2 inh: Nrf2 pathway inhibition | 360,000 tested, 2.1% active | AID 504444 | A549 ARE-Fluc reporter, luciferase luminescence, 18-24 h | Potency, µM (top dose mostly 46 µM), for inactives: top-dose activity change, negative = inhibition, hits mostly inhibitors; further: potency means the concentration at half of the fitted maximal effect; on the % scale 0 is the no-effect control and ±100 the full control effect; nearly all actives have a fitted effect of over 60% in size
#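 Reporter: ARE-Fluc in A549. Exposure: 18-24 h, 37 °C, 5% CO2, 5% FBS OPTI-MEM. Readouts: fluorescent cytotoxicity (CellTiter-Fluor), then luminescent Nrf2 signal after BugLite.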
# * hit, by the source's call; ? = inconclusive; . = no result shown; ! = a repeat was not active; [ ] = dose if it differs, or a comment. Unless noted, the call rests on the fitted dose curve; in most records, active means well fitted curve in the direction sought with a large enough effect; inconclusive means small, poorly fitted or top-dose-only effect, or another doubt; inactive means no such curve, though single readings can be large; an effect the other way counts as inactive or inconclusive.
SMILES,A549 tox,IDH1 R132H inh,Nrf2 ARE act,LDHA inh,12-LOX inh,Nrf2 inh
CCOC(=O)CNC(=O)NCC(=O)N1CCc2ccccc21,.,.,.,10,-13%,.
O=C(NC1CCCCC1)/C(=C/c1ccco1)c1ccccc1,.,.,.,1,?,.
CSCC(=O)NCc1ccc(CN2CCCC2)cc1,.,.,.,4,-26%,.
COc1cccc(Cl)c1NC(=O)N1CCN(c2cc(C)nc3ccccc23)CC1,?,1%,4%,-1,213%,23µM*
O=C(Nc1cccc2cnccc12)c1cccc(S(=O)(=O)N2CCCCC2)c1,.,.,.,0,-11%,.
Cc1ccccc1CN1CCC(N(C)Cc2ccccc2)CC1,.,.,.,2,0.56µM*,.
COc1cccc(-c2csc(N3CCN(C(=O)Nc4ccc(Cl)cc4)CC3)n2)c1,?,-3%,-1%,-1,3%,15µM*
COc1ccc(CN2CCN(Cc3cccc(Oc4ccccc4)c3)CC2)c(OC)c1OC,-12%,4%,0%,-13,?,4%
Oc1c(Br)cc(Br)cc1C=NCc1ccc(F)cc1,4%,-10%,0%[9.22 µM],1,40µM*,6%
C/C(=C(/C#N)c1nc2ccccc2[nH]1)c1ccc(C)cc1,.,.,.,7,-4%,.
CCn1nc(C(=O)OCC(=O)c2ccc(C3CCCCC3)cc2)c2ccccc2c1=O,.,.,.,8,-6%,.
COCCn1cc2c3c(cccc31)CN(C(=O)c1cc(F)ccc1Cl)CC2,.,.,.,.,25µM*,.
Cc1cccnc1NC(=S)NC(=O)c1cccs1,-3%,-1%,10µM*,-2,?,?
N#Cc1ccccc1CN1CC[C@H]2C(=O)NCCCCCCN(Cc3ccncc3)[C@@H]2C1,.,.,.,.,208%,.
CCC(C)NS(=O)(=O)c1ccc(S(=O)(=O)N2CCCC3(CCCCC3)C2)cc1 (centres undefined),-22%,-1%,0%,-9,19%,21µM*
CCC(=O)NNc1ccc(Br)cc1,1%,-1%,0%,-3,-19%,12%
Cc1ccc(Nc2ccc3ccccc3c2)cc1,.,.,.,14,?,.
N#CC1(Br)C(=N)c2ccccc2CC12CCCCC2 (centres undefined),.,.,.,51,0.56µM*,.
COc1nc(-c2ccc(Cl)cc2)ccc1-c1noc(-c2ccco2)n1,-2%,5%,7%,-37*,?,16%
CC1CCc2sc(C(=O)N/N=C/c3ccc(O)cc3)cc2C1 (centres undefined),2%,-2%,6%,-1,28µM*,?
CC1=C(C(=O)Nc2ccccc2)C(c2ccc(Cl)cc2)n2c(s/c(=C/c3cccc(OCC(=O)O)c3)c2=O)=N1 (centres undefined),-16%,6%,16%,-5,45µM*,1%
O=C(/C=C/Nc1ccccc1)c1ccccc1,-3%,4%,10µM*,-3,-1%,?
CCc1cc2c(CN3CCN(C(=O)C4COc5ccccc5O4)CC3)cc(=O)oc2cc1O (centres undefined),.,.,.,-19,?,.
O=C(Nc1cccc(-c2nc3ccccc3o2)c1)c1cc([N+](=O)[O-])ccc1Cl,.,.,.,-5,?,.
CCOC(=O)N1CCN(Cc2ccc(O)c3ncccc23)CC1,-9%,5%,7%,22,25µM*,-1%
SMILES,A549 tox,IDH1 R132H inh,Nrf2 ARE act,LDHA inh,12-LOX inh,Nrf2 inh
Cn1c(=O)c2[nH]c(=S)n(Cc3ccccc3)c2n(C)c1=O,3%,1%,0%,-13,?,-14%
CSc1ccc(/C=C(/C#N)C(=O)C(C)(C)C)cc1,.,.,.,4,-5%,.
CN1\C(=C/C=C/C=C/C=[N+](C)C)C(C)(C)c2ccccc21,?,46µM*,?,-1,2%,?
COc1ccc(C(=O)Nc2ccc(C(=O)c3ccccc3)cc2)cc1,-6%,25%,0%,-8,-3%,9.2µM*
CN(C)c1ccc(N=Nc2ccc(S(N)(=O)=O)cc2)cc1,?,2%,3%,-2,-26%,?
COc1ccc(C2CC(C(F)(F)F)n3nc(C(=O)N(C)Cc4cn(C)nc4C)c(Cl)c3N2)cc1 (centres undefined),-7%,12%,0%,1,16%,?
Cc1ccc(C2CC(c3ccccc3)=NN2c2nc(C)cs2)cc1 (centres undefined),.,.,.,2,?,.
CN(c1ccc(C(=O)N2CCCCCC2)cc1)S(=O)(=O)c1ccc(Cl)cc1,-9%,2%,-1%,-3,15%,23µM*
CCC(=O)N(CCC(c1ccccc1)c1ccc2c(c1)OCO2)Cc1ccc(OC(C)C)cc1 (centres undefined),6%,-3%,0%,5,?,5%
NC(=S)NN=C1c2ccccc2-c2ccccc21,3%,4%,16%,-8,35µM*,?
COc1ccc2nc(/C(C#N)=C\c3ccco3)[nH]c2c1,.,.,.,?,40µM*,.
COc1ccc(-c2noc(CCC(=O)O)n2)cc1,-1%,4%,-1%,-9,-4%,-17%
COc1ccccc1/C=C/CN1CCCC(CO)(Cc2cccc(Cl)c2)C1 (centres undefined),-16%,2%,3%,-3,40µM*,1%
COc1ccccc1NC(=O)c1ccc(-n2cccc2)cc1,.,.,.,13,4%,.
CCC(C)(C#N)NC(=O)Cc1cccs1 (centres undefined),.,.,.,-2,34%,.
O=C(CCNc1ncnc2nc[nH]c12)NCc1ccccc1,.,.,.,10,2%,.
O=C(CNS(=O)(=O)Cc1ccccc1)NNc1ccccc1,.,.,-1%,-3,40µM*,.
O=C(Nc1nnc(-c2ccccc2F)s1)C1CCCO1 (centres undefined),-2%,5%,3.2µM*,6,-40%,?
COC(=O)c1cc(-c2ccc(C)cc2)nc2onc(-c3ccco3)c12,.,.,.,2,?,.
CN(C)S(=O)(=O)c1cccc(NC(=S)NC(=O)c2ccco2)c1,0%,2%,6%,-3,?,?
Cc1cc(SCC(=O)N/N=C/c2ccc(O)c(O)c2)c(C)cc1Br,-9%,5%,0%,8,6.3µM*,7%
O=C(Nc1nc2ccc(F)cc2s1)c1ccc([N+](=O)[O-])o1,.,2%,3.2µM*,-13,-3%,.
O=C(Nc1ccc(-c2csc(Nc3ccc(Cl)cc3)n2)cc1)c1cccc(C(F)(F)F)c1,-8%,9%,11%,-3,?,-28%
Cc1ccc(S(=O)(=O)N2CCN(c3ccc([N+](=O)[O-])c4cccnc34)CC2)cc1,-7%,9%,0%,-31*!,?,-10%
Cc1cccc(C(=O)NCc2sccc2C)n1,.,.,.,4,?,.
